# Source: the supplement of paper PMC8728848
# Only a selection was taken, and the strongest signals are over-represented in it overall.
# Tests used:
# Test in all cases: glycan array binding signal (z-score within array); higher = stronger binding
# Conditions in all cases: glycan notation: IUPAC condensed, linker removed
# Fuc(a1-2)Gal(b1-3)GalNAc = biological target: Fuc(a1-2)Gal(b1-3)GalNAc
# Method in brief: (§1)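 The binding signal is a Z-score computed within each array and averaged over linkers. Arrays of the same protein sequence at different concentrations or buffers were also averaged together. Data originate from 3228 arrays in the Consortium for Functional Glycomics database, kept only where the protein sequence was available.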
# [1] = biological target: Fuc(a1-2)[Gal(a1-3)]Gal(b1-3)GlcNAc
# Method in brief: as §1
# [2] = biological target: Fuc(a1-2)[GalNAc(a1-3)]Gal(b1-4)[Fuc(a1-3)]GlcNAc
# Method in brief: as §1
# [3] = biological target: Fuc(a1-3)[Gal(b1-4)]GlcNAc(b1-3)Gal(b1-3)[Fuc(a1-4)]GlcNAc
# Method in brief: as §1
# [4] = biological target: Fuc(a1-3)[Gal(b1-4)]GlcNAc(b1-4)Gal(b1-4)[Fuc(a1-3)]GlcNAc
# Method in brief: as §1
# Fuc(b1-3)GlcNAc = biological target: Fuc(b1-3)GlcNAc
# Method in brief: as §1
# [5] = biological target: Gal(a1-3)[Gal(a1-4)]Gal(b1-4)GlcNAc
# Method in brief: as §1
# [6] = biological target: Gal(b1-3)[Fuc(a1-4)]GlcNAc(b1-3)Gal(b1-4)[Fuc(a1-3)]GlcNAc
# Method in brief: as §1
# [7] = biological target: Gal(b1-4)GalNAc(b1-3)[Fuc(a1-2)]Gal(b1-4)GlcNAc
# Method in brief: as §1
# [8] = biological target: Gal(b1-4)GlcNAc(b1-3)Gal(b1-4)GlcNAc(b1-3)Gal(b1-4)GlcNAc
# Method in brief: as §1
# [9] = biological target: Gal(b1-4)GlcNAc(b1-3)[Gal(b1-4)GlcNAc(b1-6)]GalNAc
# Method in brief: as §1
# Gal3S(b1-3)GalNAc = biological target: Gal3S(b1-3)GalNAc
# Method in brief: as §1
# Gal3S(b1-4)Glc6S = biological target: Gal3S(b1-4)Glc6S
# Method in brief: as §1
# Gal3S6S(b1-4)GlcNAc = biological target: Gal3S6S(b1-4)GlcNAc
# Method in brief: as §1
# GalNAc(a1-3)GalNAc = biological target: GalNAc(a1-3)GalNAc
# Method in brief: as §1
# [10] = biological target: GlcNAc(a1-3)Gal(b1-4)GlcNAc
# Method in brief: as §1
# [11] = biological target: GlcNAc(b1-3)[GlcNAc(b1-4)][GlcNAc(b1-6)]GlcNAc
# Method in brief: as §1
# [12] = biological target: Man(a1-2)Man(a1-2)Man(a1-3)[Man(a1-2)Man(a1-3)[Man(a1-2)Man(a1-6)]Man(a1-6)]Man(b1-4)GlcNAc(b1-4)GlcNAc
# Method in brief: as §1
# [13] = biological target: Neu5Ac(a2-3)Gal(b1-3)GlcNAc(b1-3)Gal(b1-4)GlcNAc
# Method in brief: as §1
# [14] = biological target: Neu5Ac(a2-3)Gal(b1-4)GlcNAc6S
# Method in brief: as §1
# [15] = biological target: Neu5Ac(a2-3)[Neu5Ac(a2-6)]GalNAc
# Method in brief: as §1
# [16] = biological target: Neu5Ac(a2-8)Neu5Ac(a2-8)Neu5Ac(a2-3)[GalNAc(b1-4)]Gal(b1-4)Glc
# Method in brief: as §1
# Fuc(a1-2)Gal(b1-4)Glc = biological target: Fuc(a1-2)Gal(b1-4)Glc
# Method in brief: as §1
# [17] = biological target: Fuc(a1-2)[Gal(a1-4)]Gal(b1-4)GlcNAc
# Method in brief: as §1
# [18] = biological target: Fuc(a1-3)[Gal(b1-4)]GlcNAc(b1-4)Gal(b1-4)[Fuc(a1-3)]GlcNAc(b1-4)Gal(b1-4)[Fuc(a1-3)]GlcNAc
# Method in brief: as §1
# [19] = biological target: Fuc(a1-3)[Gal3S(b1-4)]Glc6S
# Method in brief: as §1
# Gal(a1-4)Gal(b1-4)Glc = biological target: Gal(a1-4)Gal(b1-4)Glc
# Method in brief: as §1
# Gal(b1-2)Gal = biological target: Gal(b1-2)Gal
# Method in brief: as §1
# [20] = biological target: Gal(b1-3)GlcNAc(b1-3)Gal(b1-4)Glc
# Method in brief: as §1
# GalNAc(b1-3)Gal = biological target: GalNAc(b1-3)Gal
# Method in brief: as §1
# [21] = biological target: GlcNAc(b1-2)Man(a1-3)[GlcNAc(b1-2)Man(a1-6)]Man(b1-4)GlcNAc(b1-4)GlcNAc
# Method in brief: as §1
# GlcNAc(b1-3)Man = biological target: GlcNAc(b1-3)Man
# Method in brief: as §1
# GlcNAc(b1-6)GalNAc = biological target: GlcNAc(b1-6)GalNAc
# Method in brief: as §1
# Kdn(a2-3)Gal(b1-4)GlcNAc = biological target: Kdn(a2-3)Gal(b1-4)GlcNAc
# Method in brief: as §1
# [22] = biological target: Man(a1-2)Man(a1-3)[Man(a1-2)Man(a1-6)]Man
# Method in brief: as §1
# [23] = biological target: Neu5Ac(a2-3)Gal(b1-3)GalNAc(b1-3)Gal(a1-4)Gal(b1-4)Glc
# Method in brief: as §1
# [24] = biological target: Neu5Ac(a2-3)Gal(b1-3)GalNAc6S
# Method in brief: as §1
# [25] = biological target: Neu5Ac(a2-3)Gal(b1-4)GlcNAc(b1-6)[Neu5Ac(a2-3)Gal(b1-3)]GalNAc
# Method in brief: as §1
# [26] = biological target: Neu5Ac(a2-6)Gal(b1-4)GlcNAc(b1-2)Man(a1-3)[GlcNAc(b1-2)Man(a1-6)]Man(b1-4)GlcNAc(b1-4)GlcNAc
# Method in brief: as §1
# [27] = biological target: Neu5Ac(a2-6)Gal(b1-4)GlcNAc(b1-2)Man(a1-6)[GlcNAc(b1-2)Man(a1-3)]Man(b1-4)GlcNAc(b1-4)GlcNAc
# Method in brief: as §1
# [28] = biological target: Neu5Ac(a2-6)GalNAc(b1-4)GlcNAc
# Method in brief: as §1
binder,measurement,setting,value
"Tim-4 (Mus musculus), Q6U7R4 (protein) MSKGLLLLWLVTELWWLYLTPAASEDTIIGFLGQPVTLPCHYLSWSQSRNSMCWGKGSCPNSKCNAELLRTDGTRIISRKSTKYTLLGKVQFGEVSLTISNTNRGDSGVYCCRIEVPGWFNDVKKNVRLELRRATTTKKPTTTTRPTTTPYVTTTTPELLPTTVMTTSVLPTTTPPQTLATTAFSTAVTTCPSTTPGSFSQETTKGSAFTTESETLPASNHSQRSMMTISTDIAVLRPTGSNPGILPSTSQLTTQKTTLTTSESLQKTTKSHQINSRQTILIIACCVGFVLMVLLFLAFLLRGKVTGANCLQRHKRPDNTEDSDSVLNDMSHGRDDEDGIFTL",glycan array binding signal (z-score),Fuc(a1-2)Gal(b1-3)GalNAc,-0.114
same,glycan array binding signal (z-score),[1],0.285
same,glycan array binding signal (z-score),[2],0.089
same,glycan array binding signal (z-score),[3],0.006
same,glycan array binding signal (z-score),[4],-0.188
same,glycan array binding signal (z-score),Fuc(b1-3)GlcNAc,-0.139
same,glycan array binding signal (z-score),[5],-0.083
same,glycan array binding signal (z-score),[6],-0.25
same,glycan array binding signal (z-score),[7],-0.661
same,glycan array binding signal (z-score),[8],-0.396
same,glycan array binding signal (z-score),[9],-0.345
same,glycan array binding signal (z-score),Gal3S(b1-3)GalNAc,2.34
same,glycan array binding signal (z-score),Gal3S(b1-4)Glc6S,1.82
same,glycan array binding signal (z-score),Gal3S6S(b1-4)GlcNAc,1.9
same,glycan array binding signal (z-score),GalNAc(a1-3)GalNAc,-0.157
same,glycan array binding signal (z-score),[10],-0.514
same,glycan array binding signal (z-score),[11],1.75
same,glycan array binding signal (z-score),[12],0.032
same,glycan array binding signal (z-score),[13],-0.953
same,glycan array binding signal (z-score),[14],-0.51
same,glycan array binding signal (z-score),[15],-0.437
same,glycan array binding signal (z-score),[16],1.32
"LSECtin (Homo sapiens), Q6UXB4 (protein) MEQESALRELRERVTQGLAEAGRGREDVRTELFRALEAVRLQNNSCEPCPTSWLSFEGSCYFFSVPKTTWAAAQDHCADASAHLVIVGGLDEQGFLTRNTRGRGYWLGLRAVRHLGKVQGYQWVDGVSLSFSHWNQGEPNDAWGRENCVMMLHTGLWNDAPCDSEKDGWICEKKAQLLTPPSALEPRPLQHVVSWGLLTSLAPGADCQRVFSSSSTAAESQKHLAQHSPVQPSAWALGPPCRPHPNSTHADPT",glycan array binding signal (z-score),Fuc(a1-2)Gal(b1-3)GalNAc,-0.303
same,glycan array binding signal (z-score),Fuc(a1-2)Gal(b1-4)Glc,3.15
same,glycan array binding signal (z-score),[1],-0.278
same,glycan array binding signal (z-score),[17],2.9
same,glycan array binding signal (z-score),[18],-0.279
same,glycan array binding signal (z-score),[19],0.092
same,glycan array binding signal (z-score),Gal(a1-4)Gal(b1-4)Glc,-0.309
same,glycan array binding signal (z-score),Gal(b1-2)Gal,-0.302
same,glycan array binding signal (z-score),[20],-0.295
same,glycan array binding signal (z-score),[6],-0.241
same,glycan array binding signal (z-score),GalNAc(b1-3)Gal,-0.287
same,glycan array binding signal (z-score),[21],5.09
same,glycan array binding signal (z-score),GlcNAc(b1-3)Man,0.057
same,glycan array binding signal (z-score),GlcNAc(b1-6)GalNAc,-0.174
same,glycan array binding signal (z-score),Kdn(a2-3)Gal(b1-4)GlcNAc,-0.308
same,glycan array binding signal (z-score),[22],0.406
same,glycan array binding signal (z-score),[23],-0.275
same,glycan array binding signal (z-score),[24],-0.307
same,glycan array binding signal (z-score),[25],-0.297
same,glycan array binding signal (z-score),[26],5.63
same,glycan array binding signal (z-score),[27],5.21
same,glycan array binding signal (z-score),[28],-0.301
